Experimental data published in PubChem BioAssay AID485273 (Sanford-Burnham Center for Chemical Genomics, 2010).
Where “and” joins values, the source holds several entries; their conditions need not be identical. Equal values may be shown once. Screen size: about 330,000 compounds; about 1,500 (0.45%) were called active. No stated cut-off is given here; in the data, active means inhibition above about 45% (passing the limit was not always enough); inconclusive means no clear call, values can overlap the other calls. Only a selection was taken, and actives are over-represented in it overall.

Target: Ubiquitin-conjugating enzyme E2 N (Homo sapiens) (UniProt P61088)
Experiment: UBC13 polyubiquitin chain formation inhibitors, primary screen, biochemical, TR-FRET, uHTS (AID 485273)
Conditions: at 20 µM, stronger effect = higher value

Sequence of Ubiquitin-conjugating enzyme E2 N (Homo sapiens) (P61088 whole entry, looked up): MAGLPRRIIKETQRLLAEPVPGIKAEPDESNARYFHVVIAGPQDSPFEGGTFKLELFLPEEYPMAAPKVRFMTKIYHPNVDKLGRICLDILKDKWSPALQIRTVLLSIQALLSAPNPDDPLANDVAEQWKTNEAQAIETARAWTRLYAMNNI

SMILES	inhibition
O=S(=O)(c1ccc(NC(=S)NN=C(C2CC2)C2CC2)cc1)N1CCOCC1	45.9% (active)
CCn1c(SCC(=O)Nc2cc(C)c(Cl)cc2OC)nnc1-c1ccco1	4.1% (inactive)
Cc1cccc2c(=O)n3c(nc12)CCCCC3	6.4% (inactive)
c1ccc(-n2nnnc2-c2cccnc2)cc1	16.1% (inactive)
CSCCC(NC(=O)c1ccc(Cl)cc1Cl)C(=O)NNC(=O)c1csc(N2CCOCC2)n1 (centres undefined)	58.4% (active)
O=C(Nc1ccc(S(=O)(=O)Nc2nccs2)cc1)c1cc(-c2ccncc2)nc2ccccc12	-11.2% (inactive)
COc1ccnc2c1c(=O)n(Cc1cccc(F)c1)c(=O)n2C	48.2% (active)
COc1ccc(N(C(=O)c2snc(C(N)=O)c2N)C(C(=O)NC2CCCC2)c2ccco2)cc1OC (centres undefined)	80.3% (active)
COCCCNC(=O)CC1C[C@H](C(=O)N2CCCCC2)[C@@]2(CCc3ccccc3)c3[nH]c4ccccc4c3CCN2C1=O (some centres undefined)	14% (inactive)
CNC(=O)c1sc(Nc2ccc(OCc3ccccc3)cc2)nc1C	6.9% (inactive)
CCN(CC)CCC(c1ccc2c(c1)OCO2)c1c(OC)cc(OC)c2c(-c3ccccc3)cc(=O)oc12 (centres undefined)	32.1% (inactive)
Nc1nc(SCC(=O)NN(c2ccccc2)c2ccccc2)n[nH]1	-4.6% (inactive)
COc1ccc(C(CNC(=O)c2cccc(NS(=O)(=O)c3ccc(C)c(F)c3)c2)N2CCCC2)cc1 (centres undefined)	55.5% (active)
CCOC(=O)c1cccc(NS(=O)(=O)c2c(C(=O)N3CCCCCC3)c(C)n(C)c2C)c1	46.1% (active)
O=C(c1ccc[nH]c1=S)N1CCN(S(=O)(=O)c2ccc(Br)cc2Cl)CC1	1.2% (inactive)
O=C1C(=O)N(c2ccccc2)c2ccccc21	-10.7% (inactive)
CCOc1cc(S(=O)(=O)NC2CC(C)(C)NC(C)(C)C2)ccc1F	7.3% (inactive)
CN(C)CCCN(C(=O)c1ccc(S(=O)(=O)N2CCCCCC2)cc1)c1nc2ccc(Br)cc2s1	67% (active)
COc1cccc(OCc2cc(/C=N/NC(=O)c3nc(Cl)c(Cl)c(N)c3Cl)ccc2OC)c1	-21.4% (inactive)
CC(C)(C)NC(=O)C(c1ccc(Cl)cc1)N(CCO)C(=O)c1snc(C(N)=O)c1N (centres undefined)	5.2% (inactive)
CCCn1c(SCC(=O)Nc2cccc(C(=O)OCC)c2)nnc1-c1ccoc1C	11.9% (inactive)

SMILES	inhibition
C[C@@H](CN1CCC[C@H]1CN1C(N)=NC[C@@H]1Cc1ccccc1)N1C[C@@H](Cc2ccccc2)N(CCCC2CCCC2)C1=N	62.2% (active)
O=C(CN1CCN(c2ccc(F)cc2)CC1)Nc1cccc(C(F)(F)F)c1	-4.5% (inactive)
Cc1cccc(CNS(=O)(=O)c2ccc(-c3cnc(C4CC4)o3)cc2)c1	-0.4% (inactive)
COc1ccc(S(=O)(=O)NNC(=O)Nc2ccc(C)cc2)c(OC)c1	-8.1% (inactive)
O=C(NCc1ccco1)c1ccc(NS(=O)(=O)c2cccc([N+](=O)[O-])c2)cc1	-4.6% (inactive)
CC(=O)c1ccc(OCCN2CCOCC2)cc1	-16.1% (inactive)
CCCNC(=O)NC(=O)COC(=O)CC(NC(N)=O)c1ccc(Cl)cc1 (centres undefined)	1% (inactive)
O=C(NNC(=O)c1ccc(Cl)nc1)c1ccc(Br)cc1	6.7% (inactive)
O=C(COC(=O)Cn1cnc2ccccc2c1=O)NCC12CC3CC(CC(C3)C1)C2	17.4% (inactive)
COc1ccc(C(C(=O)NC2CCCCC2)N(C(=O)c2snc(C(N)=O)c2N)c2ccccc2OC)cc1 (centres undefined)	8.5% (inactive)
CCCN(C(=O)CSc1nnc(N)s1)c1c(N)n(Cc2ccccc2)c(=O)[nH]c1=O	0.1% (inactive)
Cc1ccc(-c2noc(CCC(=O)Nc3ccccc3N3CCN(C)CC3)n2)cc1	71.9% (active)
COc1ccc(N2CCN(C(=O)CNC(=O)c3ccc(C(C)(C)C)cc3)CC2)cc1	12.3% (inactive)
Cn1c(C(=O)NCCCN2CCN(c3cccc(Cl)c3)CC2)cc2c(=O)n(C)c3ccccc3c21	49.9% (active)
C#CCOCCOCCOCCNc1nc(N2CCN(C(=O)C(Cc3ccc(O)cc3)n3cc(C(N)CC(C)C)nn3)CC2)nc(N2CCN(C(=O)C(Cc3ccc(O)cc3)n3cc(C(N)C(C)CC)nn3)CC2)n1 (centres undefined)	45.5% (active)
CCC1=Nc2cc(C(=O)NCCN3CCCC3)ccc2Sc2ccc(C)cc21	17.6% (inactive)
COc1ccccc1N1CCN(C(=O)c2cc(=O)c3cc(C)cc(C)c3o2)CC1	-5.8% (inactive)
CCCN1CCN(C(=O)CCCNC(=O)c2ccc(Cl)cc2)CC1	-6.8% (inactive)
C=CCN1C(=O)C(Cc2ccc(OCC)cc2)SC1=Nc1ccc(C(=O)O)cc1 (centres undefined)	7.8% (inactive)
O=c1c2c(nc3n1CCCCC3)sc1c(O)cccc12	80% (active)
CCN1C(=NCC(C)C)N[C@@H](CCc2ccccc2)[C@H](C(=O)NCC(C)C)[C@H]1C	15.8% (inactive)

SMILES	inhibition
CCOC(=O)C1CCN(Cc2coc3ccc(Cl)cc3c2=O)CC1	-15.5% (inactive)
CC(NCc1nc2ccccc2n1C)C12CC3CC(CC(C3)C1)C2 (centres undefined)	22.8% (inactive)
O=C(Cn1c[n+](CC(=O)c2ccc([N+](=O)[O-])cc2)cn1)c1ccc([N+](=O)[O-])cc1	-18.4% (inactive) and -8% (inactive)
CC(=O)N1C(=O)/C(=C2\SC(=S)N(NC(=O)c3ccc(O)cc3)C2=O)c2ccccc21	-62.3% (inactive)
Cc1cccc(NC(=O)c2cccc(S(=O)(=O)N3CCCC3)c2)n1	2.6% (inactive)
CC(C)Nc1ccc(-n2nc3ccccc3[n+]2[O-])cc1	0.3% (inactive)
CCN(CC)C(=O)CC(c1ccc2c(c1)OCO2)c1c(OC)cc(OC)c2c(-c3ccccc3)cc(=O)oc12 (centres undefined)	8.8% (inactive)
O=C(O)c1ccc(F)c(S(=O)(=O)Nc2ccccc2)c1	4% (inactive)
CCOc1ccccc1N1CN(Cc2ccccc2)CNC1=S	-1.7% (inactive)
CC(C)(C)Oc1ccccc1Nc1nc(NCCO)nc(N2CCCC2)n1	8.7% (inactive)
CCOc1ccc(/C=N/NC(N)=S)cc1	-0.6% (inactive)
O=C(CCCCCn1c(=O)[nH]c2ccccc2c1=O)NCCc1c[nH]c2ccccc12	58.3% (active)
O=C(NCCc1ccc(F)cc1)c1ccc2nccnc2c1	-9.4% (inactive)
CC1(C)O[C@@H]2[C@H](O1)[C@@H](COS(=O)(=O)O)O[C@H]2n1cnc2c(=O)[nH]cnc21	-0.9% (inactive)
O=C(CCl)NNc1nc(-c2ccccc2)c2cc(Cl)ccc2n1	-10.6% (inactive)
CN(C(=O)CSc1nnc(-c2ccc(C(C)(C)C)cc2)n1C)C1CCS(=O)(=O)C1 (centres undefined)	-4.3% (inactive)
CCSCc1nc(N)nc(NCCc2ccccc2)n1	8.1% (inactive)
Cc1c(C(=O)N2CCCC2)c(S(=O)(=O)NCC(C)c2ccccc2)c(C)n1C (centres undefined)	-2.8% (inactive)
O=C(CN1CCN(c2ccc(O)cc2)CC1)NC1CCCc2ccccc21 (centres undefined)	7.1% (inactive)
CCOC(=O)c1c(S(=O)(=O)Nc2cccc(Cl)c2)c(C)n(C)c1C	-2.9% (inactive)
CN(C)[C@@H]1C(=O)C(C(N)=O)=C(O)[C@@]2(O)C(=O)C3=C(O)c4c(O)ccc(Cl)c4[C@@H](O)[C@H]3C[C@@H]12	6.5% (inactive)

SMILES	inhibition
CN(CCc1ccccn1)C(=O)c1ccc(OC2CCN(Cc3ccccn3)CC2)cc1	1.2% (inactive)
Oc1ccccc1-c1cc(-c2ccc(Cl)cc2)n[nH]1	14.2% (inactive)
O=C(COC(=O)c1ccccn1)NNC(=O)c1ccc(Br)cc1	3.1% (inactive)
CCOC(=O)C1=C(c2ccccc2)O/C(=C(/C(=O)OC)C(F)(F)F)S1	46.8% (active)
COc1ccc2sc(-c3ccccc3OC)c(-c3ccc(OCCN4CCCC4)cc3)c2c1	60.6% (active)
FC(F)Oc1ccccc1C1CC(c2ccc(Br)s2)Nc2ncnn21 (centres undefined)	-2.2% (inactive)
Cc1ccc2c(c1)N(CC(=O)N1CCC(O)CC1)C(=O)CO2	-0.3% (inactive)
Cc1cc([N+](=O)[O-])c(NC2CCCCC2)c([N+](=O)[O-])c1	-28.1% (inactive)
C#CCOCCOCCOCCNc1nc(N2CCN(C(=O)CCCCCCCCCCNC(=O)[C@H](CCCCN)n3cc(C)nn3)CC2)nc(N2CCN(C(=O)CCCCCCCCCCNC(=O)[C@H](CO)n3cc(CCCSC)nn3)CC2)n1	121% (active)
Cc1cc(C)c(S(=O)(=O)c2ccccc2)c(OC(=O)c2c(F)cccc2Cl)n1	2.7% (inactive)
CCOC(=O)c1[nH]cnc1C(=O)Nc1ccccc1C	-4.7% (inactive)
COC(=O)C(C)Oc1ccc2c(-c3cccc([N+](=O)[O-])c3)cc(=O)oc2c1 (centres undefined)	-16.8% (inactive)
CCC(C(=O)NC1CCCCC1)N(C(=O)c1snc(C(N)=O)c1N)c1ccc(OC)cc1OC (centres undefined)	14.4% (inactive)
O=C(NC(=O)c1cc(OCC(F)(F)F)ccc1OCC(F)(F)F)Nc1ccccc1	2.9% (inactive)
COc1cccc(CN(C)CC(O)COC(c2ccccc2)c2ccccc2C)c1 (centres undefined)	19.2% (inactive)
CC[C@@H](C)[C@@H]1CN([C@@H](C)CN2CCC[C@H]2CN2C(N)=NC[C@H]2C(C)C)C(=N)N1CCc1ccc(Cl)c(Cl)c1	50.1% (active)
CC(C)(C)c1cc2cccnc2n1Cc1cccc(F)c1	11.4% (inactive)
O=C(Nc1ccc([N+](=O)[O-])cc1)OCCc1ccccn1	-7.9% (inactive)
CCC1CCC/C1=N\NC(=O)c1ccc(Cl)cc1 (centres undefined)	6.6% (inactive)
CCN(CC(=O)Nc1cc(Cl)ccc1C)C(=O)CSCc1ccc(C)cc1	0.3% (inactive)
Cc1ccc(NC2=C(Cl)C(=O)OC2OC(=O)c2ccccc2C)cc1 (centres undefined)	53.9% (active)
